The source of these data is PubChem BioAssay (NCI).

Values joined by “and” are separate entries in the source; they are usually repeats but may differ in a detail not shown here. Equal values may be shown once. Compounds without any hit were thinned out: in the full panel of roughly 83,000, 20% have a hit.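 Negative percent growth values reflect cell death: -40 means 40% of the cells present at the start died, and -100 means all died.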 Active and inactive are the calls of the source. How the source made its calls: active means growth percent below 10; inactive means the rest.

The test system of one experiment is U251 CNS. Briefly: NCI-60 one-dose screen, 48 h (100 = growth as untreated, 0 = no growth, -100 = all killed). The following applies: 10 µM unless noted.
For `Oc1cccnc1CN1CCOCC1`, the growth is 104% (inactive) and 102% (inactive).
In the case of `COc1cc2c(cc1O)C(=O)CCCC2`, the growth was 96.8% (inactive).
For the compound `S=c1nn[nH]n1C1CCCCC1`, the growth is 102% (inactive).
For the compound `Cc1ccc(NC(=S)N/C=C(\c2ccccc2)S(=O)Cc2ccccc2)c(C)c1` (stereo unspecified), the growth was 87.9% (inactive).
For the compound `O=C(O)/C=C/C=C/c1ccccc1`, the growth is 106% (inactive) and 96.9% (inactive).
Consider `CC(C)(C(=O)c1cccnc1)c1cccnc1`, for which the growth is 103% (inactive) and 116% (inactive).
`CCCCCCC(C)CC1=C(O)c2ccccc2C(=O)C1=O` (stereo unspecified): the growth was 46.3% (inactive).
On to `S=c1ccc2ccccc2[nH]1`, for which the growth is 96.7% (inactive) and 98.1% (inactive).
As for `O=C1C2=C(Nc3cc(Cl)ccc3N2)OC1c1c[nH]c2ccc(COc3ccccc3)cc12` (stereo unspecified), the growth was 52.2% (inactive).
With `Oc1ccc(O)c(-c2ccccc2)c1`, the growth is 41.4% (inactive).
On to `O=C1C=CC[C@H](/C=C/c2ccccc2)O1`, for which the growth is 12.8% (inactive) and -30% (active).
For the compound `COC(=O)c1nc(=S)[nH]c(C(=O)OC)c1C(=O)c1ccccc1`, the growth is 105% (inactive).
For `COc1ccc(COC=O)cc1`, the growth is 100% (inactive).
On the same count and under the same terms, as for `OCCCc1ccccc1`, the figure is 95.6% (inactive); as for `O=c1[nH]c(=O)c2[nH]c(=O)[nH]c2[nH]1`, 101% (inactive).
With `O=[N+]([O-])c1cccc(N=Cc2ccccc2)c1`, the growth is 103% (inactive).
For the compound `O=C(NC(=O)c1ccc(F)c(Cl)c1)NC1CC1`, the growth is 104% (inactive).
The same measure, in the same setting: for `COCCCNC1=C(C#N)C(=O)NC(c2cccs2)S1` (stereo unspecified) the value was 100% (inactive).
Regarding `CN(C)c1ccc(C(=N)c2ccc(N(C)C)cc2)cc1`, the growth was 16.6% (inactive) and 17.1% (inactive).
Consider `Cc1cccc(Cl)c1N`, for which the growth is 108% (inactive).
Consider `ON=C(C1CCCCC1)C1CCCCC1`, for which the growth is 98.1% (inactive).
On the same count and under the same terms, as for `CNc1ccc(Cl)cc1S(=O)(=O)c1ccccc1[N+](=O)[O-]`, the figure is 84.3% (inactive) and 86.7% (inactive); as for `Cc1c(O)nc(N)[nH]c1=O`, 100% (inactive).
As for `Cc1cc(Cl)nc(Nc2ccccc2)n1`, the growth was 98.7% (inactive).
As for `CCCC(=O)OCC(COC(=O)CCC)OC(=O)CCC`, the growth is 88.3% (inactive).
With `COc1ccc2oc3cc(NCCN(C)C)ccc3c(=O)c2c1`, the growth is 76.7% (inactive).
For the compound `N#Cc1c(N)nc2c(c(-c3ccc(Cl)cc3)nn2-c2ccccc2)c1C#N`, the growth is 92.8% [100 µM] (inactive).
On the same count and under the same terms, for `Cc1c(Cl)cc(Cl)c(N)c1Cl` the value was 99.4% (inactive).
For the compound `CCOC(=O)c1csc(N)n1`, the growth was 111% (inactive) and 86.7% (inactive).
In the case of `O=c1[nH]c(=O)n(C2OC(CO)C(O)C2O)cc1I` (stereo unspecified), the growth is 99.1% (inactive) and 111% (inactive).
As for `Cc1cc(NC(=O)NC(=O)c2ccccc2N(C)C)ccc1Oc1ncc(Br)cn1`, the growth is -43.4% (active).
Turning to `C(=N\OCCc1ccccc1)/c1ccccn1`, the growth is 103% (inactive) and 92.2% (inactive).
Consider `O=c1[nH]nnc2cc(Cl)ccc12`, for which the growth was 97.3% (inactive) and 93.8% (inactive).
As to `CC(CN(C)C)CN1c2ccccc2Sc2ccccc21` (stereo unspecified), the growth is 73.4% (inactive) and 87.5% (inactive) and 76.9% (inactive).
`CCOP(C)(=O)/C(Cc1ccc(OC)c(OC)c1)=N\O` (stereo unspecified): the growth was 107% (inactive).
Take `O=C(O)COc1ccccc1F`: the growth was 109% (inactive).
Take `CC(=O)Nc1ccc(OC(C)=O)cc1`: the growth is 11.7% (inactive) and 102% (inactive).
As for `CC(C)(C)OC(=O)NCCc1ccc(N)cc1`, the growth is 103% (inactive).

For the next experiment, the system named is PC-3 prostate. Described as above. The following applies: 10 µM unless noted.
In the case of `Oc1cccnc1CN1CCOCC1`, the growth is 93.9% (inactive) and 96.3% (inactive).
On to `COc1cc2c(cc1O)C(=O)CCCC2`, for which the growth is 87.6% (inactive).
As for `S=c1nn[nH]n1C1CCCCC1`, the growth is 101% (inactive).
Same read-out and setting: as for `Cc1ccc(NC(=S)N/C=C(\c2ccccc2)S(=O)Cc2ccccc2)c(C)c1` (stereo unspecified), the figure is 86% (inactive); as for `O=C(O)/C=C/C=C/c1ccccc1`, 97.4% (inactive) and 101% (inactive).
On the same count and under the same terms, as for `CC(C)(C(=O)c1cccnc1)c1cccnc1`, the figure is 89.5% (inactive) and 92.5% (inactive).
As to `CCCCCCC(C)CC1=C(O)c2ccccc2C(=O)C1=O` (stereo unspecified), the growth was 33.9% (inactive).
Still for that read-out and setting: as for `S=c1ccc2ccccc2[nH]1`, the figure is 86.3% (inactive) and 96.4% (inactive); as for `O=C1C2=C(Nc3cc(Cl)ccc3N2)OC1c1c[nH]c2ccc(COc3ccccc3)cc12` (stereo unspecified), 45.7% (inactive); as for `Oc1ccc(O)c(-c2ccccc2)c1`, 64.3% (inactive).
As for `O=C1C=CC[C@H](/C=C/c2ccccc2)O1`, the growth was 20.2% (inactive) and 13% (inactive).
As to `COC(=O)c1nc(=S)[nH]c(C(=O)OC)c1C(=O)c1ccccc1`, the growth was 91.2% (inactive).
Same read-out and setting: for `COc1ccc(COC=O)cc1` the value was 99.9% (inactive); for `OCCCc1ccccc1`, 100% (inactive).
Regarding `O=c1[nH]c(=O)c2[nH]c(=O)[nH]c2[nH]1`, the growth was 96.2% (inactive).
As to `O=[N+]([O-])c1cccc(N=Cc2ccccc2)c1`, the growth is 90.6% (inactive).
With `O=C(NC(=O)c1ccc(F)c(Cl)c1)NC1CC1`, the growth was 98.6% (inactive) and 87.5% (inactive).
Same read-out and setting: as for `COCCCNC1=C(C#N)C(=O)NC(c2cccs2)S1` (stereo unspecified), the figure is 100% (inactive); as for `CN(C)c1ccc(C(=N)c2ccc(N(C)C)cc2)cc1`, 66% (inactive) and 47.3% (inactive).
Turning to `Cc1cccc(Cl)c1N`, the growth is 95.5% (inactive).
As for `ON=C(C1CCCCC1)C1CCCCC1`, the growth is 98.1% (inactive).
On the same count and under the same terms, as for `CNc1ccc(Cl)cc1S(=O)(=O)c1ccccc1[N+](=O)[O-]`, the figure is 91.9% (inactive) and 96.2% (inactive); as for `Cc1c(O)nc(N)[nH]c1=O`, 101% (inactive).
Consider `Cc1cc(Cl)nc(Nc2ccccc2)n1`, for which the growth was 96.8% (inactive).
As to `CCCC(=O)OCC(COC(=O)CCC)OC(=O)CCC`, the growth is 85.4% (inactive).
On to `COc1ccc2oc3cc(NCCN(C)C)ccc3c(=O)c2c1`, for which the growth is 83.6% (inactive) and 70.9% (inactive).
Still for that read-out and setting: for `N#Cc1c(N)nc2c(c(-c3ccc(Cl)cc3)nn2-c2ccccc2)c1C#N` the value was 98.6% [100 µM] (inactive); for `Cc1c(Cl)cc(Cl)c(N)c1Cl`, 92.2% (inactive).
Consider `CCOC(=O)c1csc(N)n1`, for which the growth is 95.4% (inactive) and 94.5% (inactive).
For the compound `O=c1[nH]c(=O)n(C2OC(CO)C(O)C2O)cc1I` (stereo unspecified), the growth is 87.4% (inactive) and 91.9% (inactive).
On to `Cc1cc(NC(=O)NC(=O)c2ccccc2N(C)C)ccc1Oc1ncc(Br)cn1`, for which the growth was -10.1% (active) and 25.9% (inactive).
On the same count and under the same terms, as for `C(=N\OCCc1ccccc1)/c1ccccn1`, the figure is 112% (inactive) and 104% (inactive).
Turning to `O=c1[nH]nnc2cc(Cl)ccc12`, the growth was 103% (inactive) and 90.7% (inactive).
With `CC(CN(C)C)CN1c2ccccc2Sc2ccccc21` (stereo unspecified), the growth was 63.7% (inactive) and -49.1% (active) and 52.7% (inactive).
Consider `CCOP(C)(=O)/C(Cc1ccc(OC)c(OC)c1)=N\O` (stereo unspecified), for which the growth was 106% (inactive).
As to `O=C(O)COc1ccccc1F`, the growth was 82.6% (inactive).
Take `CC(=O)Nc1ccc(OC(C)=O)cc1`: the growth is 11.5% (inactive) and 92.8% (inactive).
Turning to `CC(C)(C)OC(=O)NCCc1ccc(N)cc1`, the growth is 89.5% (inactive).
